Reference: the supplement of paper PMC10849652
The full data set covers some 8,800 targets. This sample favours those with a hit. About 0.5% of all pairs of compound and target were hits.

These targets were tested with NC(=O)c1cnc(N[C@@H]2CCCC[C@@H]2N)nc1Nc1cccc(-n2nccn2)c1 (assay: log2 fold change, soluble protein after heating vs DMSO (PISA); higher = thermal stabilisation; K562 lysate, 10 uM; active = over 0.2 and 3.5 SD of the protein, either way, in both replicates (recomputed)).
In short: (§1)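 Dounce homogenisation of K562 pellets in PBS pH 7.4 with 1 mM MgCl2 produced a crude extract, used at 1 mg/mL protein. Exposure to 10 μM compound lasted 30 min, and aliquots were then heated for 3 min across 48°C-58°C, pooled and brought to 0.5% NP-40 at 4°C. The supernatant after 21,000xg for 90 min was quantified by TMTpro 16plex LC-MS/MS with channel sums equalised. Duplicate values are given as log-two fold change in thermal stability relative to solvent controls.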

UniProt Q14517, sequence (Q14517 whole entry, looked up): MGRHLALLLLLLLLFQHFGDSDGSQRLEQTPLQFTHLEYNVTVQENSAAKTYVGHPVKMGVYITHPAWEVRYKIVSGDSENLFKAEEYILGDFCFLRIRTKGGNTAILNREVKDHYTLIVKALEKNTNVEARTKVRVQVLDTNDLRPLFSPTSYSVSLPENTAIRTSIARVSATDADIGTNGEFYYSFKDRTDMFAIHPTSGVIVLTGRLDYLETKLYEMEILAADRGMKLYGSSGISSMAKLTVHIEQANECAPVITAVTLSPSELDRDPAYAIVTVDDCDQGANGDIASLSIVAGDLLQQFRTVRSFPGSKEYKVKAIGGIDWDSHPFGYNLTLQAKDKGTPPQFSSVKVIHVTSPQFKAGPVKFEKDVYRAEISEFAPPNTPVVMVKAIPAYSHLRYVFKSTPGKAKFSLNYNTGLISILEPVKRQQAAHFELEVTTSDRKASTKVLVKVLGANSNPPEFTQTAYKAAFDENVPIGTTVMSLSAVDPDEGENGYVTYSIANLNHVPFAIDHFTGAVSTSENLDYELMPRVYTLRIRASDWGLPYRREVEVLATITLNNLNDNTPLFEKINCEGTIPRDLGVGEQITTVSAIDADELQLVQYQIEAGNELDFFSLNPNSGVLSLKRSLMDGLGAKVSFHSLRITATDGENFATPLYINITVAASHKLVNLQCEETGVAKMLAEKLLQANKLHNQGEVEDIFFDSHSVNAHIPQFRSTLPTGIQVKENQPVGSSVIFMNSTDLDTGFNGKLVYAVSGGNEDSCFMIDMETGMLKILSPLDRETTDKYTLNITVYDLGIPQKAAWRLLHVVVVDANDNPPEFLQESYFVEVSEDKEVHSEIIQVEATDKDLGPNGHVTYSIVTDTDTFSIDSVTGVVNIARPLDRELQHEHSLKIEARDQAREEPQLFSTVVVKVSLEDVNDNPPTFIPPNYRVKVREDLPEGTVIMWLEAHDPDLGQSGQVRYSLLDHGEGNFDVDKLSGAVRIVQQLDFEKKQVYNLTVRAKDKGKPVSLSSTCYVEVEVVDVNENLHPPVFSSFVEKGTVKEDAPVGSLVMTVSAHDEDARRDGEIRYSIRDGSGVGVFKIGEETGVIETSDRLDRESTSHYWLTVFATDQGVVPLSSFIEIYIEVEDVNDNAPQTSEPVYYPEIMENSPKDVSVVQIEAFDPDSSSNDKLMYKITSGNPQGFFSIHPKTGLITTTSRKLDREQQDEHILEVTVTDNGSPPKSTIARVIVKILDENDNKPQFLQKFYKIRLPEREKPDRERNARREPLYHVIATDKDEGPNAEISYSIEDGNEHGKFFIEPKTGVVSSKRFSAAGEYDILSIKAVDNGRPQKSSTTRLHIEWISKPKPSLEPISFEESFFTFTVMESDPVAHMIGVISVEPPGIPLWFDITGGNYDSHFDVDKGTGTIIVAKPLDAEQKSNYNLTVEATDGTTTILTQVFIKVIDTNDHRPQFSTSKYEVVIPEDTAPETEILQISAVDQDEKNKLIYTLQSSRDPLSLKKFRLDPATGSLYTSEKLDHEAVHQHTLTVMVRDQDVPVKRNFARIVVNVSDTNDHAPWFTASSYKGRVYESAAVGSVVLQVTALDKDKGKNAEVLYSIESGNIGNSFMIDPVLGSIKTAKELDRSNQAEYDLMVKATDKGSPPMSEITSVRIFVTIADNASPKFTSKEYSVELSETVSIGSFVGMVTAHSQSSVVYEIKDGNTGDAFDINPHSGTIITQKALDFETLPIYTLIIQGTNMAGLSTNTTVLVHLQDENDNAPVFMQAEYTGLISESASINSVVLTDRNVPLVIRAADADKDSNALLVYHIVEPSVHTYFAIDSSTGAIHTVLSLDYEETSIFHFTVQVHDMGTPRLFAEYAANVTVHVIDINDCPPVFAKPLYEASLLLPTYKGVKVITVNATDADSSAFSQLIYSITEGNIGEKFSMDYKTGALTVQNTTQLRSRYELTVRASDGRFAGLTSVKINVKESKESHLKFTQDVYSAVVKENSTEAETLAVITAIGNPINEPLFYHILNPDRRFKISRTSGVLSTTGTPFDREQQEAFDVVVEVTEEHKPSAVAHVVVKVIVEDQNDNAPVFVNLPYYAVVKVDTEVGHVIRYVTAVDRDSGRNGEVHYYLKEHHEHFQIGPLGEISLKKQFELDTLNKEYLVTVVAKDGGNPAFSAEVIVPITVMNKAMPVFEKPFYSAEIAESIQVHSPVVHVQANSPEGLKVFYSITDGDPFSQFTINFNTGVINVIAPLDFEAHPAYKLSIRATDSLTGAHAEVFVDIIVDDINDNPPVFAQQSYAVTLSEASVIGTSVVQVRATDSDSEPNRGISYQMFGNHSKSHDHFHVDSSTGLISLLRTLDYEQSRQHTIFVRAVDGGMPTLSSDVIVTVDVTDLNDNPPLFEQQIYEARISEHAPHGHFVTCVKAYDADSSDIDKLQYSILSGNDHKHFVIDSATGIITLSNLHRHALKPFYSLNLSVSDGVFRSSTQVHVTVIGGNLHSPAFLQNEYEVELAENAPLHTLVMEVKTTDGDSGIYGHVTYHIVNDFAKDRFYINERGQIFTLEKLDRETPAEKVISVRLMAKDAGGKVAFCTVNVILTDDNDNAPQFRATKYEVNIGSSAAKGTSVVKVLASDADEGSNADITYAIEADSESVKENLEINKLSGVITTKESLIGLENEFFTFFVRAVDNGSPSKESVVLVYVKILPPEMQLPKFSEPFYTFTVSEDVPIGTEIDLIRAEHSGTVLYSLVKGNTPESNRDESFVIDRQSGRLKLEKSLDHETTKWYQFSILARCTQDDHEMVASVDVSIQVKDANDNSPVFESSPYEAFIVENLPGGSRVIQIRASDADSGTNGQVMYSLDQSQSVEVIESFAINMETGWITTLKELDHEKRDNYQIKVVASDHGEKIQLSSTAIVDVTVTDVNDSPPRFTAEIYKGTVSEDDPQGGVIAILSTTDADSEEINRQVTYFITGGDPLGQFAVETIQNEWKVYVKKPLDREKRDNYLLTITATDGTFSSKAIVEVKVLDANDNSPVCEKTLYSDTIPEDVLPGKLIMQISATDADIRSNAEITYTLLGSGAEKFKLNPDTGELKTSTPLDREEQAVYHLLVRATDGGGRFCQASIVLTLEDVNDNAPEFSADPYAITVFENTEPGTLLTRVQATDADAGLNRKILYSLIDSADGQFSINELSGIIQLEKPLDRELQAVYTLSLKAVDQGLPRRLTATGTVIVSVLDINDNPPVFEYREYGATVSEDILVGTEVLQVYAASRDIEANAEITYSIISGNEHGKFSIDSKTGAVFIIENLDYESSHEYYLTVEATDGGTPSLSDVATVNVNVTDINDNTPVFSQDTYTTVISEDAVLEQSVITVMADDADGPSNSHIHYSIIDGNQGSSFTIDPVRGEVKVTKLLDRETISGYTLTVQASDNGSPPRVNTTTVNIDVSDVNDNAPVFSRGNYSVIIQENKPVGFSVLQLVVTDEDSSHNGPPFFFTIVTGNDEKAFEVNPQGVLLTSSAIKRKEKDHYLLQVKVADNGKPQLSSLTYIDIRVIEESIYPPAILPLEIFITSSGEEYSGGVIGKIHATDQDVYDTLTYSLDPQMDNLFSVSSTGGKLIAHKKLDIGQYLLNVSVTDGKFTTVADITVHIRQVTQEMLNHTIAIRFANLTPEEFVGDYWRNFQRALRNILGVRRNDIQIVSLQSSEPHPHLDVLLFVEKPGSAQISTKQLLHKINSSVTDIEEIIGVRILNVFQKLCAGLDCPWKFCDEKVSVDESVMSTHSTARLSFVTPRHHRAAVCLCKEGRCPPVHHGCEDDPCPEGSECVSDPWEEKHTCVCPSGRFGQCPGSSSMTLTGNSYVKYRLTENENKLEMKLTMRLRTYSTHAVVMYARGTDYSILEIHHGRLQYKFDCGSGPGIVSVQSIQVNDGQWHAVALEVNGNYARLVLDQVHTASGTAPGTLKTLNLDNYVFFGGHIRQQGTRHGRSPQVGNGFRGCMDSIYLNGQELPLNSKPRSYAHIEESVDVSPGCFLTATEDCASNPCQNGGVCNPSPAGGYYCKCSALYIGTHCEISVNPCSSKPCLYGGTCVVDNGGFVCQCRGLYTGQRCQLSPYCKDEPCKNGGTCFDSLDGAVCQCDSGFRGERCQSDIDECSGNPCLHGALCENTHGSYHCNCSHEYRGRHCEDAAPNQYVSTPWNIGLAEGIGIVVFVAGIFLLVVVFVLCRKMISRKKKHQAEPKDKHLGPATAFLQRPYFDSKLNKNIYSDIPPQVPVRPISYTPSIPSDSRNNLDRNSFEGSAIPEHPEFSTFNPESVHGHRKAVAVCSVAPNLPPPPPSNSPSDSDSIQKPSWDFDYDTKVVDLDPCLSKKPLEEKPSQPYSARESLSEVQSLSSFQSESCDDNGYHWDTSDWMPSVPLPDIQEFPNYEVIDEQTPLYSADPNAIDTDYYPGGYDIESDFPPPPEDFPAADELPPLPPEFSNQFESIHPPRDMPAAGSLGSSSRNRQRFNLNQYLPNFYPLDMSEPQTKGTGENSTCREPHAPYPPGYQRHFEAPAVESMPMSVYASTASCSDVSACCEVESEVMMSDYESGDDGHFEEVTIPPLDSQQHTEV
UniProt P0C2W1, sequence (P0C2W1 whole entry, looked up): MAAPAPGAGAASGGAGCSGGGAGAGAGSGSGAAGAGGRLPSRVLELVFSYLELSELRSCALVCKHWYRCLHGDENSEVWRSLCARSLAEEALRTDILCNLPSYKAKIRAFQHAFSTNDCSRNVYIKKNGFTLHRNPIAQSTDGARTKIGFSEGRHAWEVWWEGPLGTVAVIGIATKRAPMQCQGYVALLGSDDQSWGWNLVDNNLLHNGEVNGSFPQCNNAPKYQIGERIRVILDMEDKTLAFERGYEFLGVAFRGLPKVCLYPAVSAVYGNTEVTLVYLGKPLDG
UniProt Q9NRW4, sequence (Q9NRW4 whole entry, looked up): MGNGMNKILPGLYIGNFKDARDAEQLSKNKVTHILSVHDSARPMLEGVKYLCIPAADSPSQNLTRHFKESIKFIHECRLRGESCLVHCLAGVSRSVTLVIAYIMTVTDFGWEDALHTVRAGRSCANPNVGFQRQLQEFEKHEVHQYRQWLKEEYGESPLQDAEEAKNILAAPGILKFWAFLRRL

log2 fold change, inactive:
EIF2B5, A0A3B3ITK8 -0.054
FBXO45 (UniProt P0C2W1) 0.147
EPB41 isoform 4 (UniProt P11171) 0.089
FAM111A (UniProt Q96PZ2) 0.035
FTSJ1 isoform 2 (UniProt Q9UET6) -0.019
FOXL2 (UniProt P58012) -0.15
EIF3I (UniProt Q5TFK1) 0.387
GART (UniProt C9JZG2) 0.139
ERG28 (UniProt Q9UKR5) -0.015
GAPVD1 (UniProt Q14C86) -0.023
GAA (UniProt P10253) -0.014
FYN (UniProt P06241) -0.025
EIF2AK3 (UniProt Q9NZJ5) 0.104
FLT4 (UniProt P35916) 0.162
DUSP22 isoform 2 (UniProt Q9NRW4) 0.036
FAM83D (UniProt Q9H4H8) 0.05
DYNC1I2 isoform 2 (UniProt Q13409) -0.008
GDE1 (UniProt Q9NZC3) -0.02
FAT1 (UniProt Q14517) -0.017
GABPB1 isoform 3 (UniProt Q06547) -0.037
EPN2 (UniProt I3L356) 0.021
EPB41, A0A2R8Y783 -0.108
FAT2 (UniProt Q9NYQ8) 0.025
GCA (UniProt P28676) -0.118

The targets below were run with NC1(c2ccc(-c3nc4ccn5c(=O)[nH]nc5c4cc3-c3ccccc3)cc2)CCC1 in the same assay as above.
In short: as §1

log2 fold change, inactive:
FBXO45 (UniProt P0C2W1) -0.002
FNDC3A (UniProt Q9Y2H6) -0.03
EPB41 isoform 4 (UniProt P11171) -0.096
FAM111A (UniProt Q96PZ2) -0.037
EID1 (UniProt Q9Y6B2) 0.133
FAM53B (UniProt Q14153) 0.042
FOXJ2 (UniProt Q9P0K8) -0.111
FBRSL1, A0A3B3IRR3 0.066
FOXL2 (UniProt P58012) 0.076
FAM204A (UniProt Q9H8W3) 0.098
GAA (UniProt P10253) -0.003
DYRK1A isoform 2 (UniProt Q13627) -0.047
FYN (UniProt P06241) 0.043
EIF2AK3 (UniProt Q9NZJ5) -0.166
FLT4 (UniProt P35916) 0.106
DUSP22 isoform 2 (UniProt Q9NRW4) 0.109
FAM83D (UniProt Q9H4H8) 0.01
DTL (UniProt Q9NZJ0) 0.048
DYNC1I2 isoform 2 (UniProt Q13409) -0.025
DST isoform 3 (UniProt Q03001) -0.071
GDE1 (UniProt Q9NZC3) -0.022
EXO5 (UniProt Q9H790) 0.08
FAT1 (UniProt Q14517) -0.071
GABPB1 isoform 3 (UniProt Q06547) -0.016
FAT2 (UniProt Q9NYQ8) -0.087
GCA (UniProt P28676) -0.017
ESRRB isoform 1 (UniProt O95718) 0.182
